Experimental findings from PubChem BioAssay (Tox21) are described below.

Molecules are shown by their SMILES. The source made the active and inactive calls. Unless noted, the call rests on the fitted dose curve; in most records, active means well fitted inhibition curve with a large enough effect in the repeat runs; inconclusive means weak or mixed curves; inactive means no such curve, though single readings can be large or run the other way.
Potency means the concentration at half of the fitted maximal effect.

Chain of Estrogen receptor (Homo sapiens) (P03372 whole entry, looked up): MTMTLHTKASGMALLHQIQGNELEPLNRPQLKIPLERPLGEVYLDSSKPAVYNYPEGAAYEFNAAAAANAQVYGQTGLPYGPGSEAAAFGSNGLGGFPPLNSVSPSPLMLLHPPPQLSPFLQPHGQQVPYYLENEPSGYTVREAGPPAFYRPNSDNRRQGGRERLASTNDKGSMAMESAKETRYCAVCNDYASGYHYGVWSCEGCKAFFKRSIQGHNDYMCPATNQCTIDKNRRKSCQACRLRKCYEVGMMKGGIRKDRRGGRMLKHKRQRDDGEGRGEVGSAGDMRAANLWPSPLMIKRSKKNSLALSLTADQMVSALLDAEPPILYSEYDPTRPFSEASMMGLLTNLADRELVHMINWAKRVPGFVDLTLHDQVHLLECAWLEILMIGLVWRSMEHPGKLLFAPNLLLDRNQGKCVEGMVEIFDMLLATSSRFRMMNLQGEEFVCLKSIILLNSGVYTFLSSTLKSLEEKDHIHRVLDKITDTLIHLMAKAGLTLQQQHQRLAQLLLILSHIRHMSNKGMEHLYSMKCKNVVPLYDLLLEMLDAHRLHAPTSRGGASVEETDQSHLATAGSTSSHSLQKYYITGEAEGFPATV

Test system in the first experiment: not listed separately
Briefly: qHTS assay to identify small molecule antagonists of the thyroid receptor (TR) signaling pathway (AID 743065). Further: nearly all actives have a fitted effect of over 55% in size. Particulars: GH3.TRE-Luc, T3-stimulated luciferase inhibition, 23.5 h; series mostly up to 70.3 µM. The essentials: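 Antagonism measured as loss of luciferase signal in GH3 cells stably carrying a TRE-luciferase reporter, co-treated with compound and T3 (1 nM final) for 23.5 h at 37 C. Viability was read in the same well by CellTiter-Fluor.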
Turning to `CC(C)(C)NC[C@H](O)COc1ccccc1C1CCCC1`, the Potency is 12.7 µM (active).
Same read-out and setting: the value for `CC(=O)Oc1cc(C)c(OC(C)=O)c2ccccc12` was 23.7 µM (active); that for `C=C1CC[C@H](O)CC1=C/C=C1\CCC[C@]2(C)[C@@H]([C@H](C)CCCC(C)(C)O)CC[C@@H]12` was 6.68 µM (active).
On the same count and under the same terms, in the case of `C[C@@H]1CCC2[C@@H](C)[C@@H](O)O[C@@H]3O[C@@]4(C)CC[C@@H]1[C@@]23OO4` (stereo partly specified) it was 0.75 µM (active); in that of `CN1CCN(CCCN2c3ccccc3Sc3ccccc32)CC1`, 23.7 µM (active); in that of `OCCN1CCN(CC/C=C2/c3ccccc3Sc3ccc(Cl)cc32)CC1`, 11.4 µM (active).
Turning to `CCCCCCOc1ccc(C(=N)N(CCCC)CCCC)c2ccccc12`, the Potency is 5.31 µM (active).
Still for that read-out and setting: the value for `Clc1cc(Cl)c(OCC#CI)cc1Cl` was 6.68 µM (active); that for `C[C@H]1[C@@H](OC(=O)CCC(=O)O)O[C@@H]2OC3(C)CC[C@H]4[C@H](C)CC[C@@H]1[C@@]24OO3` was 1.06 µM (active).
Regarding `CCN(CC)c1ccc(C(=C2C=CC(=[N+](CC)CC)C=C2)c2ccccc2)cc1`, the Potency was 0.335 µM (active).
For the compound `CCCCC(=O)OCC(=O)[C@]1(O)Cc2c(O)c3c(c(O)c2[C@@H](O[C@H]2C[C@H](NC(=O)C(F)(F)F)[C@H](O)[C@H](C)O2)C1)C(=O)c1c(OC)cccc1C3=O`, the Potency was 5.96 µM (active).
On the same count and under the same terms, the value for `CSc1nc2cc(Oc3cccc(Cl)c3Cl)c(Cl)cc2[nH]1` was 8.41 µM (active); that for `CN1CCCC(CN2c3ccccc3Sc3ccccc32)C1` (stereo unspecified) was 11.9 µM (active); that for `S=C1SCN(Cc2ccccc2)CN1Cc1ccccc1` was 18.8 µM (active).

The target of another experiment is Estrogen receptor (Homo sapiens) (UniProt P03372). Briefly: qHTS assay to identify small molecule antagonists of the estrogen receptor alpha (ER-alpha) signaling pathway (AID 743069; active means well fitted curve in the direction sought with a large enough effect in the signal ratio in the repeat runs, not every such curve was filed as active; inconclusive means weak or mixed curves, or effect the other way; inactive means no such curve, though single readings can be large or run the other way; the % refers to the signal ratio). To be noted: HEK293 ER-alpha-UAS-bla, beta-lactamase ratio, antagonist mode; series mostly up to 69.4 µM. The essentials:
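Fluorescence intensity from a beta-lactamase FRET substrate served as the read-out. Cells: HEK293 with stably integrated ER-alpha-UAS-bla reporter. Agonist 17beta-estradiol was co-added with compounds; incubation 18 hr at 37C, substrate 2 hr at room temperature.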
Background: qHTS replaces the single test concentration by a dilution series.
Turning to `Cc1cc(O)c2c(c1)O[C@@]1(C)CC[C@H]3C(C)(C)CCCC34CO[C@@H]2[C@H]41` (stereo partly specified), the Potency result is “inactive”.
Still for that read-out and setting: in the case of `CCN(CC)CCC(=O)N1c2ccccc2Sc2ccc(C(F)(F)F)cc21` it was “inactive”; in that of `CN1CCN(CCC=C2c3ccccc3Sc3ccc(S(=O)(=O)N(C)C)cc32)CC1`, “inactive”.
For the compound `C=C1CC[C@@H]2[C@](C)(CO)[C@H](O)CC[C@@]2(C)[C@@H]1C/C=C1/C(=O)OC[C@H]1O`, the Potency entry was “inactive”.
Turning to `CCN(CC)CCC(=O)N1c2ccccc2Sc2ccc(Cl)cc21`, the Potency entry is “inactive”.
On the same count and under the same terms, the value for `CC(=O)[C@]1(O)Cc2c(O)c3c(c(O)c2[C@@H](O[C@H]2C[C@H](N)[C@H](O)[C@H](C)O2)C1)C(=O)c1c(O)cccc1C3=O` was 10.7 µM [inconclusive] (active); that for `CC(C)N=c1cc2n(-c3ccc(Cl)cc3)c3ccccc3nc-2cc1Nc1ccc(Cl)cc1` was “inactive”; that for `CN(C)CCCN1c2ccccc2C(C)(C)c2ccccc21` was “inactive”.
Same read-out and setting: the value for `C=C1CC[C@H](O)CC1=C/C=C1\CCC[C@]2(C)[C@@H]([C@H](C)CC[C@@H](O)C(C)(C)O)CC[C@@H]12` was 21.3 µM [inconclusive] (active).
As to `CN(C)C(=O)CCSC(SCCC(=O)O)c1cccc(/C=C/c2ccc3ccc(Cl)cc3n2)c1` (stereo unspecified), the Potency was 7.56 µM [inconclusive] (active).
Same read-out and setting: the value for `OC[C@H]1OC([S-])[C@H](O)[C@@H](O)[C@@H]1O.[Au+]` (stereo partly specified) was “inactive”; that for `CC1=C(/C=C/C(C)=C/C=C/C(C)=C/C(=O)Oc2c(C)c(C)c3c(c2C)CC[C@@](C)(CCC[C@H](C)CCC[C@H](C)CCCC(C)C)O3)C(C)(C)CCC1` was “inactive”.
Same read-out and setting: the value for `CC(CN1c2ccccc2Sc2ccc(S(=O)(=O)N(C)C)cc21)N(C)C` (stereo unspecified) was “inactive”; that for `COc1ccc(C[C@H](N)C(=O)N[C@H]2[C@@H](O)[C@H](n3cnc4c(N(C)C)ncnc43)O[C@@H]2CO)cc1` was 4.25 µM [inconclusive] (active); that for `CC(C)N1CCN(c2ccc(OC[C@H]3CO[C@](Cn4cncn4)(c4ccc(Cl)cc4Cl)O3)cc2)CC1` was “inactive”.
On the same count and under the same terms, in the case of `C=C1C(=O)O[C@H]2[C@H]1CC/C(C)=C\CC[C@@]1(C)O[C@@H]21` it was “inactive”; in that of `CC(C)(C)NC[C@H](O)COc1ccccc1C1CCCC1`, “inactive”.
As for `C[C@@H]1CCC2[C@@H](C)[C@@H](O)O[C@@H]3O[C@@]4(C)CC[C@@H]1[C@@]23OO4` (stereo partly specified), the Potency was 9.52 µM [inconclusive] (active).
On the same count and under the same terms, the value for `Clc1cc(Cl)c(OCC#CI)cc1Cl` was “inactive”; that for `C[C@H]1[C@@H](OC(=O)CCC(=O)O)O[C@@H]2OC3(C)CC[C@H]4[C@H](C)CC[C@@H]1[C@@]24OO3` was 7.56 µM [inconclusive] (active).
Still for that read-out and setting: in the case of `CN1CCCC(CN2c3ccccc3Sc3ccccc32)C1` (stereo unspecified) it was 19 µM [inhibitor] (active); in that of `S=C1SCN(Cc2ccccc2)CN1Cc1ccccc1`, “inactive”.
